Assay outcomes (PubChem)
ELG1 genotox: genotoxicity induction in ELG1-luciferase HEK293T cells | Potency, µM (titrated, usually from 46 µM), hits mostly activators | HEK293T ELG1-luciferase reporter, luminescence, 16 h | actives 1.3% (n = 330,000) | AID 504466; further: nearly all actives have a fitted effect of over 60% in size
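HEK293T cells expressing luciferase-tagged ELG1 were exposed to compound or DMSO vehicle for 16 hr at 37 °C and 5% CO2. Luciferase activity was then measured with ONE-Glo after 30 min at room temperature.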
NPC1 promoter act: activates the NPC1 promoter; Huh7 NPC1 promoter luciferase reporter, 24 h; AID 485313; actives 2.4% (n = 320,000); Potency, µM (titrated, usually from 9.22 µM), usual class: activators; further: nearly all actives have a fitted effect of over 60% in size
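Huh7 cells stably carrying NPC1 promoter–luciferase, plated in Opti-MEM with 10% FBS for 2 h, were exposed to compound in DMSO for 24 h at 37 °C; luciferase reagent was added for 10 min and luminescence read.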
FLuc counter: counter-screen for miR-21 project: firefly luciferase inhibitors or activators; P08659; purified FLuc, Km substrates, luminescence inhibition; Potency, µM (series often up to 57.5 µM), hits mostly inhibitors; actives 6.9% (n = 360,000); AID 588342; further: nearly all actives have a fitted effect of over 55% in size
Target sequence (P08659 whole entry, looked up): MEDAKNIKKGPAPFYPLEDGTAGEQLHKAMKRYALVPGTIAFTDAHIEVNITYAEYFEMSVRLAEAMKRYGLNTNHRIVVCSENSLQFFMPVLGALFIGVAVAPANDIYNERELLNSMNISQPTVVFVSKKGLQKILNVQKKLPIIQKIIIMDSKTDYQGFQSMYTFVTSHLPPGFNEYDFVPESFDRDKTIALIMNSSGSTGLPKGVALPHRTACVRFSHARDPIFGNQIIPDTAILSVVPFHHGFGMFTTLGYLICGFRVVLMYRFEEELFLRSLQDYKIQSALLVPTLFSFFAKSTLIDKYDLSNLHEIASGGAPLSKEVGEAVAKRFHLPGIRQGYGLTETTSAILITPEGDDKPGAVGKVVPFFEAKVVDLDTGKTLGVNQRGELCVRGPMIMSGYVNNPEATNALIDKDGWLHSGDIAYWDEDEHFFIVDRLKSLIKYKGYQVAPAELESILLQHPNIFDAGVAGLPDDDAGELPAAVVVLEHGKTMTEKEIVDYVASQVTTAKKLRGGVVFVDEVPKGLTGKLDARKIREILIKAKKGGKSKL
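Purified P. pyralis luciferase, 10 nM final, with Km-level 10 uM D-luciferin and 10 uM ATP in 50 mM Tris acetate pH 7.5, 10 mM Mg acetate, 0.01% Tween-20, 0.05% BSA; 6-point qHTS titration about 60 µM downward; luminescence read.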
SMN2 splice enh: enhancers of SMN2 splice variant expression; HEK293 SMN2-luciferase splicing reporter, luminescence, 30-36 h; Potency, µM (series often up to 46.1 µM), usual class: activators; actives 2.8% (n = 210,000); further: nearly all actives have a fitted effect of over 55% in size
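HEK293 cells carry an SMN2 minigene-luciferase reporter in which exon 7 inclusion puts luciferase in frame. Cells were seeded at 2000 cells/well, attached for 10-12 hours, then exposed to compounds for 30-36 hours at 37C before ONE-Glo luminescence.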
ELG1 DNA repair: inhibitors of ELG1-dependent DNA repair in HEK293T cells; HEK293T ELG1-luciferase reporter, luminescence, 16 h; DNA damage induced by 5-fluorouridine; Potency, µM (doses to about 46.1 µM), most hits filed as inhibitors; actives 2.3% (n = 330,000); AID 504467; further: nearly all actives have a fitted effect of over 55% in size
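Cells (2,000 per well) received 5-fluorouridine plus test compound or DMSO and were incubated 16 hr at 37 °C, 5% CO2. Luciferase activity was read by luminescence 30 min after ONE-Glo addition; signal suppression marked inhibition of damage-induced ELG1 function.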
Rab9 prom act: Rab9 promoter activation; Huh7 Rab9 promoter-luciferase reporter, luminescence, 24 h; AID 485297; Potency, µM (highest dose often 9.22 µM), hits mostly activators; actives 2.8% (n = 320,000); further: nearly all actives have a fitted effect of over 60% in size
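Using Huh7 cells stably transfected with Rab9 promoter–luciferase, compounds were incubated 24 h at 37 °C, 5% CO2; luciferase luminescence was read 10 min after reagent addition.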
Of the large screens only hits and unclear results are named; the others gave an inactive call. Hits are enriched below; roughly 9.2% of the tested compounds scored in any of these assays. The call rests on the fitted dose curve; in most records, active means well fitted curve in the direction sought with a large enough effect; inconclusive means small, poorly fitted or top-dose-only effect, or another doubt; inactive means no such curve, though single readings can be large; an effect the other way counts as inactive or inconclusive.

CC1CCN(C(=O)CCCC(=O)N2CCC(C)CC2)CC1	NPC1 promoter act inconclusive, FLuc counter 9.53µM (no result: SMN2 splice enh)
Cc1cccc(C2Nc3ccccc3C(=O)N2CCc2ccccc2)n1 (stereo not drawn)	FLuc counter inconclusive, SMN2 splice enh inconclusive
O=C(CCNc1cccc(Cl)c1)c1cccs1	FLuc counter inconclusive, ELG1 DNA repair inconclusive
Cc1ccc(C(=O)OCC(=O)N2CCNC2=O)c(C)c1	ELG1 genotox inconclusive, NPC1 promoter act inconclusive, FLuc counter 21.3µM, ELG1 DNA repair inconclusive, Rab9 prom act inconclusive (no result: SMN2 splice enh)
Cc1ccc([N+](=O)[O-])cc1N/C=C1\CCc2ccccc2C1=O	NPC1 promoter act 4.5µM, FLuc counter inconclusive, ELG1 DNA repair inconclusive, Rab9 prom act inconclusive
COc1cccc(NC(=O)CSc2nc3c(oc4ccccc43)c(=O)[nH]2)c1	FLuc counter 3.8µM, ELG1 DNA repair inconclusive
O=c1c(Cl)c(Nc2cccc(Cl)c2)cnn1-c1nc2ccccc2s1	ELG1 genotox inconclusive, NPC1 promoter act inconclusive, FLuc counter 4.78µM, SMN2 splice enh 10µM, ELG1 DNA repair inconclusive, Rab9 prom act inconclusive
COc1cccc(C(C)NC(=O)Cc2cccs2)c1 (stereo not drawn)	none (no result: SMN2 splice enh)
COc1ccccc1N1CCN(C(=O)c2ccc(CSc3ccccc3)cc2)CC1	ELG1 DNA repair 23µM
Cc1ccc(S(=O)(=O)Nc2ccc(C(=O)OCC(=O)N(CCC#N)c3ccccc3)cc2)cc1C	none
Cc1ccc(S(=O)(=O)NCCc2csc3nc(-c4ccccc4C)nn23)cc1	none (no result: ELG1 genotox, NPC1 promoter act, SMN2 splice enh, ELG1 DNA repair, Rab9 prom act)
COc1cc(OC)cc(C(=O)NC(C(=O)Nc2ccc3c(c2)CCC3)C(C)C)c1 (stereo not drawn)	ELG1 DNA repair 7.3µM (no result: SMN2 splice enh)
Cc1ccc([N+](=O)[O-])cc1NC(=O)CCc1ccccc1	none
Nc1c(C(=O)c2cccs2)oc2ccccc12	NPC1 promoter act inconclusive, FLuc counter 15.1µM, SMN2 splice enh inconclusive, ELG1 DNA repair inconclusive
COc1cccc(NC(=O)c2oc3ccccc3c2NC(=O)COc2ccccc2C)c1	none (no result: ELG1 genotox, NPC1 promoter act, ELG1 DNA repair, Rab9 prom act)
COCCCNC(=O)CCCN1C(=O)c2cccnc2Sc2ccccc21	none (no result: SMN2 splice enh)
Cc1cc(-c2nc3ccccc3s2)ccc1NC(=O)c1cc(Cl)ccc1Cl	SMN2 splice enh inconclusive (no result: ELG1 genotox, NPC1 promoter act, ELG1 DNA repair, Rab9 prom act)
O=C(Nc1nccs1)C1Cc2ccccc2CN1S(=O)(=O)c1ccc(F)cc1 (stereo not drawn)	ELG1 genotox inconclusive, NPC1 promoter act inconclusive, FLuc counter 23.9µM, SMN2 splice enh 11.2µM, ELG1 DNA repair inconclusive, Rab9 prom act inconclusive
COc1ccc(C(=O)Nn2c(SCC(=O)NCC3CCCO3)nc3ccccc3c2=O)cc1 (stereo not drawn)	ELG1 genotox inconclusive, NPC1 promoter act 0.5µM, FLuc counter 0.76µM, ELG1 DNA repair inconclusive, Rab9 prom act 0.4µM
CC(C)c1ccc2c(c1)C1Cc3ccccc3C1N2 (stereo not drawn)	ELG1 genotox inconclusive, FLuc counter 15µM, ELG1 DNA repair inconclusive
CC(=O)NCCc1nc2cc(NC(=O)c3ccc(F)cc3)ccc2n1C	ELG1 genotox inconclusive, NPC1 promoter act 3.55µM, FLuc counter 21.3µM, ELG1 DNA repair inconclusive, Rab9 prom act 2µM (no result: SMN2 splice enh)
Cc1nn(-c2nc3ccccc3s2)c(N)c1Sc1ccc(F)cc1	ELG1 genotox inconclusive, NPC1 promoter act 3.16µM, FLuc counter inconclusive, ELG1 DNA repair inconclusive, Rab9 prom act 1.12µM
COc1ccc(C2CC(=O)c3cc(-c4nc(-c5cccc([N+](=O)[O-])c5)cs4)c(=O)n(-c4ccc(C)c(C)c4)c3C2)cc1 (stereo not drawn)	none (no result: ELG1 genotox, NPC1 promoter act, ELG1 DNA repair, Rab9 prom act)
COc1ccc(NC(=O)c2oc3ccccc3c2NC(=O)C2CC2)cc1	FLuc counter inconclusive
CCCN(Cc1cccs1)C(=O)Nc1cc(C)cc(C)c1	none (no result: ELG1 genotox, NPC1 promoter act, SMN2 splice enh, ELG1 DNA repair, Rab9 prom act)
Cc1cc(NC(=O)C(C)SCC(=O)Nc2ccc(Br)cc2Br)no1 (stereo not drawn)	ELG1 genotox inconclusive (no result: SMN2 splice enh)
O=C(Nc1ccc(Cl)cc1F)c1ccccc1Br	ELG1 genotox inconclusive, NPC1 promoter act 1.8µM, FLuc counter 11µM, SMN2 splice enh 11µM, ELG1 DNA repair inconclusive, Rab9 prom act 2.2µM
Cc1ccnc(NC(=O)C2CC(=O)N(Cc3ccccc3)C2)c1 (stereo not drawn)	ELG1 genotox 3.3µM, FLuc counter 6µM, ELG1 DNA repair inconclusive (no result: SMN2 splice enh)
O=[N+]([O-])c1cccc(-c2cnc3ccccc3n2)c1	NPC1 promoter act inconclusive, ELG1 DNA repair inconclusive, Rab9 prom act inconclusive (no result: SMN2 splice enh)
COc1ccc(-c2cn3nc(SCC(=O)NCC4CCCO4)ccc3n2)cc1 (stereo not drawn)	ELG1 genotox inconclusive, NPC1 promoter act inconclusive, FLuc counter 2.7µM, ELG1 DNA repair inconclusive, Rab9 prom act 1.6µM (no result: SMN2 splice enh)
COc1cc(SC)ccc1C(=O)Nc1c(C)cccc1C	none
O=C(O)CC1SC(N/N=C/c2ccc(Br)cc2)NC1=O (stereo not drawn)	ELG1 genotox inconclusive, FLuc counter inconclusive
CC(=O)N1c2ccc(N=Cc3cc(Br)cc(Br)c3O)cc2CC1C (stereo not drawn)	FLuc counter 9.53µM (no result: SMN2 splice enh)
COC(=O)c1sccc1S(=O)(=O)N(CC(=O)NCc1ccccc1)c1ccccc1	none (no result: ELG1 genotox, NPC1 promoter act, SMN2 splice enh, ELG1 DNA repair, Rab9 prom act)
